Some test systems named below: SK-MEL-2 melanoma; EKVX NSCLC; SN12C renal; UO-31 renal; TK-10 renal; ACHN renal; CAKI-1 renal; A498 renal; CCRF-CEM leukemia; MOLT-4 leukemia; SR leukemia; RPMI-8226 leukemia; OVCAR-8 ovarian; OVCAR-5 ovarian; OVCAR-4 ovarian; IGROV1 ovarian; OVCAR-3 ovarian; HS 578T breast; NCI/ADR-RES ovarian; SK-OV-3 ovarian.
Assay in all cases: NCI-60 one-dose screen, 48 h (100 = growth as untreated, 0 = no growth, -100 = all killed)
What all share (conditions): 10 µM unless noted

SMILES strings stand for the structures. Compounds without any hit were thinned out: in the full panel of roughly 83,000, 20% have a hit.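 How to read the values: 0–100, growth inhibition (40 = 60% inhibited); 0, no net growth; -100 to 0, cell death (-40 = 40% of starting cells died; -100 = all dead).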 Values without a mark were called inactive. The source made the active and inactive calls. The calls were made as follows: active = growth percent below 10; inactive = the rest.

For the compound `CN(C)CCN1C(=O)c2cccc3c(N)ccc(c23)C1=O`, the growth in the assay on SK-MEL-2 melanoma is 19.6%; in the assay with EKVX NSCLC, 30.5%; with SN12C renal, 33.6%; in the assay with UO-31 renal, 26.8%; in the assay on TK-10 renal, 58.9%; with ACHN renal it was 12.8%. Moreover, the growth with CAKI-1 renal is -7.49% (active); with A498 renal, 65.6%; in the assay on CCRF-CEM leukemia, 10.5%; in the assay with MOLT-4 leukemia, 1.9% (active); in the assay with SR leukemia it was -19.2% (active); in the assay on RPMI-8226 leukemia, 4.13% (active). The growth is 18.1% in the assay with OVCAR-8 ovarian; 36.5% in the assay with OVCAR-5 ovarian; 41.6% with OVCAR-4 ovarian; 27.6% in the assay with IGROV1 ovarian; 21.8% with OVCAR-3 ovarian; 56.8% with HS 578T breast. The growth with NCI/ADR-RES ovarian was 40%.

As to `CCOC(=O)c1sc2nc(-c3cccc(O)c3)nc(N3CCOCC3)c2c1C`, the growth is 78.9% in the assay with SK-MEL-2 melanoma; 36.1% in the assay on EKVX NSCLC; 50.7% in the assay with SN12C renal; 25.4% in the assay with UO-31 renal; 79.1% in the assay with TK-10 renal; 58.3% with ACHN renal. In addition, the growth in the assay on CAKI-1 renal is 72.3%; in the assay on A498 renal, 97.8%; with CCRF-CEM leukemia it was 42.2%; in the assay on MOLT-4 leukemia, 29.1%; in the assay on SR leukemia, 65%; with RPMI-8226 leukemia, 55.4%. Also, the growth in the assay with OVCAR-8 ovarian was 61.8%; in the assay on OVCAR-5 ovarian it was 88.3%; in the assay on OVCAR-4 ovarian, 51.3%; with SK-OV-3 ovarian it was 51.1%; with OVCAR-3 ovarian, 60.5%; in the assay on HS 578T breast it was 15.5%. In the assay with NCI/ADR-RES ovarian, the growth was 59.6%.

As to `CCCOc1cc2ccccc2cc1C(=O)Nc1nc(N)c2c(ccc3nccc32)[nH]1`, the growth in the assay on SK-MEL-2 melanoma was -49.6% (active); in the assay on EKVX NSCLC, -73.7% (active); in the assay on SN12C renal, -63.6% (active); with UO-31 renal, -65% (active); with TK-10 renal, -37.3% (active); with ACHN renal it was -80.9% (active). Moreover, the growth in the assay on CAKI-1 renal is -46.7% (active); with A498 renal, -87.6% (active); in the assay with CCRF-CEM leukemia, -13% (active); in the assay on MOLT-4 leukemia, -40.9% (active); in the assay on SR leukemia it was -16.2% (active); in the assay on RPMI-8226 leukemia, -40.5% (active). Also, the growth was -49% (active) in the assay with OVCAR-8 ovarian; -67.7% (active) in the assay with OVCAR-5 ovarian; -50.9% (active) in the assay on OVCAR-4 ovarian; -47% (active) in the assay with IGROV1 ovarian; -60.5% (active) in the assay with OVCAR-3 ovarian; -56.1% (active) in the assay with HS 578T breast. For the same compound, the growth in the assay with NCI/ADR-RES ovarian was -8.57% (active).

As for `CCc1nnc(CNc2ccc(Cl)cc2)o1`, the growth with SK-MEL-2 melanoma was 90.6%; in the assay on EKVX NSCLC, 91.3%; with SN12C renal it was 95.8%; in the assay on UO-31 renal, 73.7%; in the assay on TK-10 renal, 114%; in the assay on ACHN renal, 86.8%. In addition, the growth was 89.9% with CAKI-1 renal; 106% in the assay on A498 renal; 114% in the assay with CCRF-CEM leukemia; 89.7% in the assay on MOLT-4 leukemia; 88.6% in the assay on SR leukemia; 103% in the assay with RPMI-8226 leukemia. Besides, the growth was 109% in the assay with OVCAR-8 ovarian; 95.6% in the assay with OVCAR-5 ovarian; 99.2% in the assay with OVCAR-4 ovarian; 105% in the assay on IGROV1 ovarian; 99.9% with OVCAR-3 ovarian; 102% in the assay on HS 578T breast. Moreover, the growth with NCI/ADR-RES ovarian was 97.8%.

Consider `Cn1cc(-c2nonc2-c2c[nH]c3ccc(F)cc23)c2cccnc21`, for which the growth in the assay with SK-MEL-2 melanoma is 90.1%; with EKVX NSCLC it was 63%; with SN12C renal, 85.5%; in the assay with UO-31 renal, 63.3%; with TK-10 renal it was 85.9%; in the assay on ACHN renal, 78.5%. For the same compound, the growth in the assay with CAKI-1 renal is 63.9%; in the assay with A498 renal, 85.1%; in the assay on CCRF-CEM leukemia, 83%; in the assay with MOLT-4 leukemia, 63.4%; in the assay on SR leukemia, 58.7%; in the assay on RPMI-8226 leukemia, 69.2%. Further, the growth in the assay on OVCAR-8 ovarian was 89.1%; in the assay with OVCAR-4 ovarian, 71.3%; with SK-OV-3 ovarian, 87.1%; in the assay on IGROV1 ovarian, 61.7%; in the assay with OVCAR-3 ovarian it was 82%; in the assay on HS 578T breast, 72.9%. Besides, the growth with NCI/ADR-RES ovarian was 73.1%.

`Cc1cc(C)nc(SC2=C(Nc3cc(Cl)ccc3O)C(=O)N(Cc3ccccc3)C2=O)n1`: the growth was 97.6% [30 µM] in the assay with SK-MEL-2 melanoma; 83.9% [30 µM] in the assay with EKVX NSCLC; 91.6% [30 µM] with SN12C renal; 82.4% [30 µM] with UO-31 renal; 23.8% [30 µM] in the assay on TK-10 renal; 88.7% [30 µM] in the assay with ACHN renal. Besides, the growth was 99.7% [30 µM] with CAKI-1 renal; 75.5% [30 µM] with A498 renal; 22.1% [30 µM] in the assay with CCRF-CEM leukemia; 46.3% [30 µM] with MOLT-4 leukemia; 54% [30 µM] in the assay on SR leukemia; 36.5% [30 µM] with RPMI-8226 leukemia. The growth was 76.4% [30 µM] in the assay on OVCAR-8 ovarian; 123% [30 µM] in the assay on OVCAR-5 ovarian; 71.2% [30 µM] with OVCAR-4 ovarian; 103% [30 µM] in the assay with SK-OV-3 ovarian; 83.8% [30 µM] in the assay on IGROV1 ovarian; 88.3% [30 µM] with OVCAR-3 ovarian. The growth with NCI/ADR-RES ovarian is 74.6% [30 µM].

Consider `C#CC(F)(F)[C@]1(O)CC[C@H]2[C@@H]3CCC4=CC(=O)CCC4=C3[C@@H](c3ccc(C(C)=O)cc3)C[C@@]21C`, for which the growth was 99.4% in the assay on SK-MEL-2 melanoma; -60.6% (active) with EKVX NSCLC; 89.3% in the assay on SN12C renal; -75% (active) in the assay with UO-31 renal; 114% in the assay with TK-10 renal; 87.8% in the assay with ACHN renal. The growth is -31.9% (active) in the assay with CAKI-1 renal; 79% in the assay with A498 renal; -55.5% (active) in the assay with CCRF-CEM leukemia; 35.6% with MOLT-4 leukemia; 7.36% (active) in the assay with SR leukemia; 2% (active) with RPMI-8226 leukemia. For the same compound, the growth in the assay with OVCAR-8 ovarian is 90%; with OVCAR-5 ovarian, 84.4%; in the assay with OVCAR-4 ovarian, 76.2%; in the assay on SK-OV-3 ovarian, 52.8%; with OVCAR-3 ovarian, 9.4% (active); with HS 578T breast, 76.5%. The growth with NCI/ADR-RES ovarian was 82.7%.

Regarding `COc1cc2c(cc1-c1c(C)noc1C)ncc1nc(C3CCCCC3)n([C@H](C)COC(F)F)c12`, the growth with SK-MEL-2 melanoma is 69%; in the assay with EKVX NSCLC, 44.3%; in the assay on SN12C renal, 58.4%; in the assay on UO-31 renal, 13.6%; in the assay with TK-10 renal, 33.2%; with ACHN renal, 33.1%. Also, the growth in the assay on CAKI-1 renal is 29.2%; in the assay with A498 renal, -13.1% (active); in the assay with CCRF-CEM leukemia, 44.9%; in the assay with MOLT-4 leukemia, 47.6%; in the assay on SR leukemia, 17.9%; with RPMI-8226 leukemia, 18.9%. Also, the growth was 42% in the assay on OVCAR-8 ovarian; 75.1% in the assay on OVCAR-5 ovarian; 12.5% in the assay with SK-OV-3 ovarian; 37.3% in the assay on OVCAR-3 ovarian; 18.9% in the assay with HS 578T breast; 38.2% in the assay on NCI/ADR-RES ovarian.

(Values after PubChem BioAssay (NCI).)
